Results with a measured potency or affinity are listed apart. Unmarked numbers belong to inactive results.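 How the source made its calls: active means polarization signal falls with dose and the fitted half-maximal concentration is at or below ten times the sample's top valid dose; inconclusive means flat curve at 30 to 70% inhibition, or poor fit; inactive means signal rises, flat within 30%, or potency beyond limit.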
Target: Golgi-associated PDZ and coiled-coil motif-containing protein (Homo sapiens) (UniProt Q9HD26)
Assay: CAL PDZ peptide-binding inhibitors, dose response, biochemical, fluorescence polarization, Cerulean-tagged CAL PDZ, cherry-picks (AID 504773);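 further: 0% = DMSO neutral wells and -100% = excess unlabeled competitor peptide wells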
Details: 1 h; series mostly up to 50 µM; activity change, negative = inhibition: at the top concentration

SMILES | activity change, negative = inhibition [%]
COc1cc(C)cc(CN2CC=C(c3ccccc3)CC2)c1O | 9.35
COc1cc(/C=C2\C(=O)NC(=O)N(c3ccccc3)C2=O)c([N+](=O)[O-])cc1OC | 4.94
CC(C)CN1CCN(Cc2cccc3c2OCO3)CC1CCO (stereo unspecified) | 6.14
O=C(c1ccc(F)cc1Cl)N1CCC2(CC1)OCCO2 | 20.1
c1ccc2[nH]c(CCNC3CCCCC3)nc2c1 | 7.1
CSC1=NP(=S)(SC)N2CCCC2=C1C#N (stereo unspecified) | 13.6
Cc1cc(C)c(C(=O)N2CCC3(CC2)OCCO3)c(C)c1 | -7.3
COc1ccc(CNCCc2c[nH]c3ccccc23)c(OC)c1OC | 8.02
Cn1c(=O)c2c(nc(-c3ccc(N(CCCl)CCCl)cc3)n2C)n(C)c1=O | 1.8
O=c1[nH]c(CN2CC=C(c3ccccc3)CC2)nc2scc(-c3ccccc3)c12 | 6.71
O=C1CN=C(c2ccccc2)c2oc3ccc(Br)cc3c2N1 | 11.9

From PubChem BioAssay AID504773 (Broad Institute, 2011)
